PMC11006913
Numbering of substitutions follows the chain as printed.

How the values were obtained:
Experiment in all cases: PBM; 200 nM protein, PBS
Conditions in all cases: dsDNA, one strand shown
VENTX [1] = molecular target: T1, VENTX (Homo sapiens, UniProt O95231 78-163, R121Q)
T1 sequence: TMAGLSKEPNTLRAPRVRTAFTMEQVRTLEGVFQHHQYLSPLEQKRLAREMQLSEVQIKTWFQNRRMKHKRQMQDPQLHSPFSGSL

VENTX [2] = molecular target: T2, VENTX (Homo sapiens, UniProt O95231 78-163)
T2 sequence: T1 sequence with Q44R

VENTX [3] = molecular target: T3, VENTX (Homo sapiens, UniProt O95231 78-163, Y115F)
T3 sequence: T1 sequence with Y38F, Q44R

Row | Sequence | binding signal (VENTX [1]) | binding signal (VENTX [2]) | binding signal (VENTX [3])
1 | CCGAGCCC | 8.05 upbm affinity estimate (log intensity, higher = more binding, comparable within an allelic series) | 8.08 upbm affinity estimate (log intensity, higher = more binding, comparable within an allelic series) | 8.04 upbm affinity estimate (log intensity, higher = more binding, comparable within an allelic series)
2 | GTCTCCAC | 8.1 upbm affinity estimate (log intensity, higher = more binding, comparable within an allelic series) | 8.02 upbm affinity estimate (log intensity, higher = more binding, comparable within an allelic series) | 8.1 upbm affinity estimate (log intensity, higher = more binding, comparable within an allelic series)
3 | AGCCCGGA | 8.11 upbm affinity estimate (log intensity, higher = more binding, comparable within an allelic series) | 7.92 upbm affinity estimate (log intensity, higher = more binding, comparable within an allelic series) | 8.12 upbm affinity estimate (log intensity, higher = more binding, comparable within an allelic series)
4 | GTTAATAA | 10.8 upbm affinity estimate (log intensity, higher = more binding, comparable within an allelic series) | 11.2 upbm affinity estimate (log intensity, higher = more binding, comparable within an allelic series) | 10.6 upbm affinity estimate (log intensity, higher = more binding, comparable within an allelic series)
5 | CGATTAGC | 11.7 upbm affinity estimate (log intensity, higher = more binding, comparable within an allelic series) | 12.8 upbm affinity estimate (log intensity, higher = more binding, comparable within an allelic series) | 11.6 upbm affinity estimate (log intensity, higher = more binding, comparable within an allelic series)
6 | GCTCCGCC | 8.31 upbm affinity estimate (log intensity, higher = more binding, comparable within an allelic series) | 8.4 upbm affinity estimate (log intensity, higher = more binding, comparable within an allelic series) | 8.22 upbm affinity estimate (log intensity, higher = more binding, comparable within an allelic series)
7 | CACTGCGC | 8.04 upbm affinity estimate (log intensity, higher = more binding, comparable within an allelic series) | 8.14 upbm affinity estimate (log intensity, higher = more binding, comparable within an allelic series) | 8.18 upbm affinity estimate (log intensity, higher = more binding, comparable within an allelic series)
8 | GTTATTCA | 9.35 upbm affinity estimate (log intensity, higher = more binding, comparable within an allelic series) | 9.76 upbm affinity estimate (log intensity, higher = more binding, comparable within an allelic series) | 9.4 upbm affinity estimate (log intensity, higher = more binding, comparable within an allelic series)
9 | CCATTAGG | 11.7 upbm affinity estimate (log intensity, higher = more binding, comparable within an allelic series) | 12.4 upbm affinity estimate (log intensity, higher = more binding, comparable within an allelic series) | 11.4 upbm affinity estimate (log intensity, higher = more binding, comparable within an allelic series)
10 | CGAGACCG | 8.25 upbm affinity estimate (log intensity, higher = more binding, comparable within an allelic series) | 8.39 upbm affinity estimate (log intensity, higher = more binding, comparable within an allelic series) | 8.28 upbm affinity estimate (log intensity, higher = more binding, comparable within an allelic series)
11 | GGTCGGGA | 8.05 upbm affinity estimate (log intensity, higher = more binding, comparable within an allelic series) | 8.36 upbm affinity estimate (log intensity, higher = more binding, comparable within an allelic series) | 8.02 upbm affinity estimate (log intensity, higher = more binding, comparable within an allelic series)
12 | AGCGATTA | 11.2 upbm affinity estimate (log intensity, higher = more binding, comparable within an allelic series) | 12.3 upbm affinity estimate (log intensity, higher = more binding, comparable within an allelic series) | 11.3 upbm affinity estimate (log intensity, higher = more binding, comparable within an allelic series)
13 | GCTAAATA | 10.1 upbm affinity estimate (log intensity, higher = more binding, comparable within an allelic series) | 10.6 upbm affinity estimate (log intensity, higher = more binding, comparable within an allelic series) | 10 upbm affinity estimate (log intensity, higher = more binding, comparable within an allelic series)
14 | CTGGCAGC | 8.09 upbm affinity estimate (log intensity, higher = more binding, comparable within an allelic series) | 8.14 upbm affinity estimate (log intensity, higher = more binding, comparable within an allelic series) | 8.07 upbm affinity estimate (log intensity, higher = more binding, comparable within an allelic series)
15 | ATTATGTC | 10.5 upbm affinity estimate (log intensity, higher = more binding, comparable within an allelic series) | 11 upbm affinity estimate (log intensity, higher = more binding, comparable within an allelic series) | 10.4 upbm affinity estimate (log intensity, higher = more binding, comparable within an allelic series)
16 | AAATTGAT | 10.3 upbm affinity estimate (log intensity, higher = more binding, comparable within an allelic series) | 10.7 upbm affinity estimate (log intensity, higher = more binding, comparable within an allelic series) | 9.99 upbm affinity estimate (log intensity, higher = more binding, comparable within an allelic series)
17 | ACTATTTA | 10.1 upbm affinity estimate (log intensity, higher = more binding, comparable within an allelic series) | 10.6 upbm affinity estimate (log intensity, higher = more binding, comparable within an allelic series) | 10.1 upbm affinity estimate (log intensity, higher = more binding, comparable within an allelic series)
18 | AACGATTA | 11.2 upbm affinity estimate (log intensity, higher = more binding, comparable within an allelic series) | 12.3 upbm affinity estimate (log intensity, higher = more binding, comparable within an allelic series) | 11.3 upbm affinity estimate (log intensity, higher = more binding, comparable within an allelic series)
19 | CTAATCGA | 11.6 upbm affinity estimate (log intensity, higher = more binding, comparable within an allelic series) | 12.5 upbm affinity estimate (log intensity, higher = more binding, comparable within an allelic series) | 11.1 upbm affinity estimate (log intensity, higher = more binding, comparable within an allelic series)
20 | GCCAGGCA | 8.27 upbm affinity estimate (log intensity, higher = more binding, comparable within an allelic series) | 8.55 upbm affinity estimate (log intensity, higher = more binding, comparable within an allelic series) | 8.35 upbm affinity estimate (log intensity, higher = more binding, comparable within an allelic series)
21 | AAACTAAT | 11 upbm affinity estimate (log intensity, higher = more binding, comparable within an allelic series) | 11.7 upbm affinity estimate (log intensity, higher = more binding, comparable within an allelic series) | 11 upbm affinity estimate (log intensity, higher = more binding, comparable within an allelic series)
22 | CTCGTGGC | 8.11 upbm affinity estimate (log intensity, higher = more binding, comparable within an allelic series) | 8.09 upbm affinity estimate (log intensity, higher = more binding, comparable within an allelic series) | 8.12 upbm affinity estimate (log intensity, higher = more binding, comparable within an allelic series)
23 | ACCGATTA | 11.5 upbm affinity estimate (log intensity, higher = more binding, comparable within an allelic series) | 12.9 upbm affinity estimate (log intensity, higher = more binding, comparable within an allelic series) | 11.5 upbm affinity estimate (log intensity, higher = more binding, comparable within an allelic series)
24 | CTCGGACC | 8.07 upbm affinity estimate (log intensity, higher = more binding, comparable within an allelic series) | 8.13 upbm affinity estimate (log intensity, higher = more binding, comparable within an allelic series) | 8.15 upbm affinity estimate (log intensity, higher = more binding, comparable within an allelic series)
25 | CTAATGGC | 12 upbm affinity estimate (log intensity, higher = more binding, comparable within an allelic series) | 12.7 upbm affinity estimate (log intensity, higher = more binding, comparable within an allelic series) | 11.8 upbm affinity estimate (log intensity, higher = more binding, comparable within an allelic series)
26 | CCGGGTGC | 8.11 upbm affinity estimate (log intensity, higher = more binding, comparable within an allelic series) | 8.38 upbm affinity estimate (log intensity, higher = more binding, comparable within an allelic series) | 8.21 upbm affinity estimate (log intensity, higher = more binding, comparable within an allelic series)
27 | AAATATCT | 9.87 upbm affinity estimate (log intensity, higher = more binding, comparable within an allelic series) | 10 upbm affinity estimate (log intensity, higher = more binding, comparable within an allelic series) | 9.74 upbm affinity estimate (log intensity, higher = more binding, comparable within an allelic series)
28 | CATTAGAA | 10.5 upbm affinity estimate (log intensity, higher = more binding, comparable within an allelic series) | 11.1 upbm affinity estimate (log intensity, higher = more binding, comparable within an allelic series) | 10.4 upbm affinity estimate (log intensity, higher = more binding, comparable within an allelic series)
29 | ACGTAATA | 10.2 upbm affinity estimate (log intensity, higher = more binding, comparable within an allelic series) | 10.5 upbm affinity estimate (log intensity, higher = more binding, comparable within an allelic series) | 10.1 upbm affinity estimate (log intensity, higher = more binding, comparable within an allelic series)
